# In PubChem BioAssay AID504884 (Broad Institute, 2011):
# The campaign covered roughly 360,000 compounds. About 230 (0.064%) were called active. The entries come from a sample that favours actives as a whole. Unmarked numbers belong to inactive results. Rule as the data show it: active = activity above about 50% (passing the limit was not always enough); inconclusive = no clear call, values can overlap the other calls.
# Test system: DNA topoisomerase I (Yersinia pestis CO92)
# Assay: Yersinia pestis topoisomerase I inhibitors, primary screen, biochemical, cleavage product accumulation, plate reader, single point (AID 504884)
# Conditions: Y. pestis Topo-I cleavage product accumulation, at 10 µM, active compounds read high
row,SMILES,activity
1,Cc1ccc(CCNC(=O)C2CCN(S(=O)(=O)N3CCCC3)CC2)cc1,0.896%
2,O=c1c2ccccc2ncn1CCCCOc1ccccc1F,5.21%
3,CCOC(=O)Cn1c(=O)n(Cc2ccc(OC)cc2)c(=O)c2cccnc21,9.56%
4,CC(=O)c1nn(-c2ccc(C)cc2)cc1C(=O)c1cccc(Br)c1,8.28%
5,O=C1NNC(c2ccccc2)=N/C1=C\c1ccc(Cl)cc1,-4.41%
6,O=S(=O)(Nc1ccc2[nH]ncc2c1)c1ccccc1Cl,5.56%
7,O=C(NCC(F)(F)F)Nc1nnc(C(F)(F)F)s1,11.4%
8,CSc1ccc(S(=O)(=O)N2CCC(C(=O)NCCc3ccccc3)CC2)cc1,3.52%
9,C[N+]1(CCNC(=O)/C=N/O)CCCCC1,3.78%
10,COc1cc([N+](=O)[O-])ccc1NC(=O)COC(=O)CCOc1ccc(C)cc1,-0.7%
11,COc1cccc(N(CC(=O)NCCSc2ccccn2)S(C)(=O)=O)c1,-7.24%
12,N#CC(C#N)=CN=c1ccn(Cc2ccc(Cl)cc2Cl)cc1,1.09%
13,CC1CC(C)CN(c2ccc(S(=O)(=O)N3CCOCC3)cc2)C1 (stereo not given),31.2%
14,O=C1CSC(c2cccc(F)c2)N1c1ccccc1F (stereo not given),-2.91%
15,COc1ccc(CNCCCNCc2ccc(OC)c(OC)c2)cc1OC,2.69%
16,COc1cc(OC)cc(-c2cc3nc(C4CCN(C(=O)OC(C)(C)C)CC4)cc(=O)n3[nH]2)c1,2.04%
17,CC1(c2ccc3ccccc3c2)NC(=O)NC1=O (stereo not given),0.131%
18,CCCCCN(C(=O)CCC(=O)OCCOc1ccc(OC)cc1)c1c(N)n(CCCC)c(=O)[nH]c1=O,20.2%
19,COc1cc(NC(=O)C2=C(C)OCCS2)c(Cl)cc1C(=O)NCCN1CCN(C)CC1,-0.826%
20,O=C(CN1C(=O)COc2ccc(Cl)cc21)N1CCOCC1,2.5%
21,Cc1cc(OCC(=O)NCC(O)c2ccccc2)c2c(C)c(C)c(=O)oc2c1 (stereo not given),-1%
22,CCN(C(=O)c1ccc(Br)cc1)c1ccccc1,4.1%
23,O=C(CSc1nc2cc3c(cc2c(=O)n1CCC1=CCCCC1)OCO3)NCc1ccco1,-0.243%
24,Cc1ccccc1-c1nc(CS(=O)(=O)CC(=O)N2CCc3ccccc3C2)c(C)o1,32.1%
25,CC1CC(C)(C)n2c(O)c(N=NC(N)=S)c3cccc1c32 (stereo not given),-5.67%
